Experimental data published in publication PMC7819943, “Rice protein-binding microarrays: a tool to detect cis-acting elements near promoter regions in rice”.
Over roughly 68,000 sequences, “fluorescence intensity (a.u.)” has its median near 9,100; the highest 2% begin near 16,000. Many of the other results were omitted from the sample, so the highest values are more common in it than they were.

Target: OsWRKY34 (Oryza sativa, UniProt Q0JBA9 1-250)
Experiment: protein-binding microarray (RPBM); PBS, 2% BSA, 51.3 ng/ul salmon testes DNA, 50 uM zinc acetate, 200 nM TF, 25 C, 1 h; high values mean tight binding
Settings: protein: recombinant; tags: N-terminal polyhistidine and DsRed monomer fusion (pET32a); label: CyDye5-dUTP incorporated in the synthesized complementary strand; 3' TTTTT single-stranded linker to array surface; dsDNA, one strand shown
In short: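 Using Ni–NTA, transcription factors fused N-terminally to polyhistidine and DsRed were purified after expression in E. coli BL21-CodonPlus. These were incubated at 200 nM with a blocked, double-stranded custom Agilent array for 1 h at 25 °C in a buffer containing 50 µM zinc acetate, and the array was washed. The binding signal is per-feature fluorescence intensity (arbitrary units) on an Axon 4000B scanner.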

Sequence of OsWRKY34 (Q0JBA9 entry or part of it): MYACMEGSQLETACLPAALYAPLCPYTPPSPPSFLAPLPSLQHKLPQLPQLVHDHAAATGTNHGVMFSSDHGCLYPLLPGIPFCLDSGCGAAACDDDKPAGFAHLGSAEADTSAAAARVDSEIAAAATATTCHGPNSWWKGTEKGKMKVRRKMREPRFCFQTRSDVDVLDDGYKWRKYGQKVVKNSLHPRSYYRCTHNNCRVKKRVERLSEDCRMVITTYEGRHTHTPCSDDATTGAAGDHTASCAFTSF

| Sequence | binding signal |
| --- | --- |
| GCCGGATCCAGATCTCCACCGCCTCGCCTCGCCGCGCCGCCGGAGTCACCTAGTGCAG | 10400 fluorescence intensity (a.u.) |
| AAGCTCCGATCCACAGCGCACCTCGAGCCCTACCTCCGATCGGAGTCACCTAGTGCAG | 8940 fluorescence intensity (a.u.) |
| TTACTCCTGGACCAGCATTGCTACAACTATCATTTTCTCCCGGAGTCACCTAGTGCAG | 9840 fluorescence intensity (a.u.) |
| ATTACCACTGATGCTGCTTGGTTCGCAATACTTGCTTCTTCGGAGTCACCTAGTGCAG | 9730 fluorescence intensity (a.u.) |
| ACACCGTTGACTTTTCGACTAACGTTTGACCATTTGTTTTCGGAGTCACCTAGTGCAG | 49300 fluorescence intensity (a.u.) |
| ATTTTTACCCTTCTCCTGTGTTTTTGTTGCTGTGATTCAACGGAGTCACCTAGTGCAG | 8570 fluorescence intensity (a.u.) |
| ATAGCACCTCGAAACACCAAACTATTGCTATTAACATTTTCGGAGTCACCTAGTGCAG | 9650 fluorescence intensity (a.u.) |
| GTACTCCTGGTCCGCATCCACCGTCCATCCGCGTACCGCACGGAGTCACCTAGTGCAG | 11000 fluorescence intensity (a.u.) |
| TCAGTCTGTACACGCCTACACCAGAGTCCAGTGGTCCTAACGGAGTCACCTAGTGCAG | 8100 fluorescence intensity (a.u.) |
| CCGCCACATGCTGCTGCCGCCCCAGCCGTCGGCTGCTTCTCGGAGTCACCTAGTGCAG | 8560 fluorescence intensity (a.u.) |
| GAATGTTGATGCTGTTGATGCATGCACCTGCCGAAGGCCGCGGAGTCACCTAGTGCAG | 9170 fluorescence intensity (a.u.) |
| ATCAATTTATCACCCGCTGACTCATCTTTATTGTATCTGCCGGAGTCACCTAGTGCAG | 8420 fluorescence intensity (a.u.) |
| GAATTTTTTTTTATCATCTTTGACGGGCACACAAATTTTACGGAGTCACCTAGTGCAG | 8140 fluorescence intensity (a.u.) |
| TATATATATTTATCACCGGTTTATTTTGGTCTGGTCTTTTCGGAGTCACCTAGTGCAG | 13000 fluorescence intensity (a.u.) |
| TATTTGATCCCGTTTTTTAAAATCGAGCTTACCGTTTGACCGGAGTCACCTAGTGCAG | 10500 fluorescence intensity (a.u.) |
| TATGCATACTTTTTTATCACTGTAGTTACTAGCTAAGATCCGGAGTCACCTAGTGCAG | 9000 fluorescence intensity (a.u.) |
| ATCCCGGCCTGCTCTTGCGCTTTGACTTTTTGTAGAGTTTCGGAGTCACCTAGTGCAG | 18200 fluorescence intensity (a.u.) |
| TTGGCCATGTTAATGTTTTACTGATCATCAATTTGGTTACCGGAGTCACCTAGTGCAG | 8980 fluorescence intensity (a.u.) |
| ATCTCTAATTCTATTGGGTGCATGTATTGTACTATTTATTCGGAGTCACCTAGTGCAG | 9280 fluorescence intensity (a.u.) |
| GGCTATCGGTGGGTGGGTGGGGTGTACTACTCCCCTATAACGGAGTCACCTAGTGCAG | 22200 fluorescence intensity (a.u.) |
| ACCCCGACCATCTCCCACCATCGGAGGAGACGCTCAAACTCGGAGTCACCTAGTGCAG | 8340 fluorescence intensity (a.u.) |

| Sequence | binding signal |
| --- | --- |
| TCACCACTGCTGCTCTCGCTGCCGTCCTTGTTCTTCGCGCCGGAGTCACCTAGTGCAG | 8110 fluorescence intensity (a.u.) |
| TCTCTTATACTGATTTTTGGGTCCAATCCCTTACCGTTGACGGAGTCACCTAGTGCAG | 8150 fluorescence intensity (a.u.) |
| GGGCATTGAGTGGTGGGGACGTGTGGGAGGCAGGCGGAGACGGAGTCACCTAGTGCAG | 9540 fluorescence intensity (a.u.) |
| TTTTCTTTTTTCCCGCACTTTCTTTTCTTCCCGGAGATGTCGGAGTCACCTAGTGCAG | 8400 fluorescence intensity (a.u.) |
| TGCAATTCGTACTTTTTCCTACAATTAAACAGCTACATGTCGGAGTCACCTAGTGCAG | 9500 fluorescence intensity (a.u.) |
| ATAGATGACGCCGTTGATTTTTTCTCACATGTTTGACCGTCGGAGTCACCTAGTGCAG | 15600 fluorescence intensity (a.u.) |
| ACTTTTTAAAACATATTTGACCGTTCTTCTTATTAAAAAACGGAGTCACCTAGTGCAG | 8850 fluorescence intensity (a.u.) |
| CCTTCGACCCGTCCCCTCACAAACGGCCGTTTCCCTCCCGCGGAGTCACCTAGTGCAG | 9230 fluorescence intensity (a.u.) |
| ATCTCCGTCGGTGGGGAAAAGGAGGTGGGGAGGGGAGGAGCGGAGTCACCTAGTGCAG | 18800 fluorescence intensity (a.u.) |
| GTACTCCCTCCGTTTCGAAATATTTAACACCGTTGACTTTCGGAGTCACCTAGTGCAG | 17400 fluorescence intensity (a.u.) |
| GCATTGGTTGGTGGTTTGGTGACGGCTTCGTTGTAGGCCTCGGAGTCACCTAGTGCAG | 9760 fluorescence intensity (a.u.) |
| GATTGATTATCCTTTTCTTAAACTATTTTCCTGTTTTTCACGGAGTCACCTAGTGCAG | 13200 fluorescence intensity (a.u.) |
| TGGATTTAGGATGTTACTTTGATTTGGGGATTTGGGGTTTCGGAGTCACCTAGTGCAG | 17200 fluorescence intensity (a.u.) |
| GAGGACGAAGTGGAGGCGGAGGGCAGGTGGGGAGGAGAGCCGGAGTCACCTAGTGCAG | 8660 fluorescence intensity (a.u.) |
| TTTTCGTCTATTTTATTACTGTTGCTTGCCTACAATTCTCCGGAGTCACCTAGTGCAG | 13500 fluorescence intensity (a.u.) |
| CTGGGTGTTCAGATATATTACTAGAGGTCATACCATACAACGGAGTCACCTAGTGCAG | 8130 fluorescence intensity (a.u.) |
| GAGGAGGTTGGGTTCTTGATCGGTGTCGGATTTTTGGTTGCGGAGTCACCTAGTGCAG | 10800 fluorescence intensity (a.u.) |
| CTTAACGGCCCATTTATCTTGTCTCTCTGGCCCACCTGCACGGAGTCACCTAGTGCAG | 12300 fluorescence intensity (a.u.) |
| AGGAGGGCGGAGGAGGTGGTGGTGGTGGTGGTGGAGAGAGCGGAGTCACCTAGTGCAG | 25700 fluorescence intensity (a.u.) |
| CAGATGGTCTGGTGGTCGGCGGAGGTCCCGGCGCGCGCGTCGGAGTCACCTAGTGCAG | 8360 fluorescence intensity (a.u.) |
| TATTTTAATGTATGATGCCGTTGACTTTTTAACCAACGTTCGGAGTCACCTAGTGCAG | 27000 fluorescence intensity (a.u.) |
